# Screen size: about 29,000 compounds; fewer than 10 were called active. No rule for the calls is given here. These entries were drawn from the full list.
# Experiment: reversal of PD-1 mediated T-cell inhibition, primary screen, luminescence, primary human CD4 T cells, PD-L1 beads (AID 2316);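 also: 0% = median vehicle wells and 100% = positive control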
# Conditions: CellTiter-Glo 96 h, stronger effect = higher value
row,SMILES,activation
1,COc1ccc(NC(=O)Nc2ccc3c(c2)CC(=O)N([C@H](C)CO)C[C@H](C)[C@H](CN(C)Cc2ccncc2)O3)cc1,0.119% (inactive)
2,CC(=O)Nc1ccc(Nc2c3c4c(cccc4[nH]c2=O)C(=O)c2ccccc2-3)cc1,-3.04% (inactive)
3,Cc1noc(C)c1S(=O)(=O)Nc1ccc2c(c1)CC(=O)N([C@@H](C)CO)C[C@H](C)[C@@H](CN(C)S(=O)(=O)c1cn(C)cn1)O2,1.24% (inactive)
4,C[C@H]1CN([C@@H](C)CO)C(=O)c2cccc(NS(=O)(=O)c3ccc(F)cc3)c2O[C@@H]1CN(C)C,0.422% (inactive)
5,Cc1ccc(S(=O)(=O)Nc2ccc3c(c2)C(=O)N([C@H](C)CO)C[C@H](C)[C@H](CN(C)S(C)(=O)=O)O3)cc1,0.318% (inactive)
6,COc1ccc(NC(=O)Nc2cccc3c2O[C@H](CN(C)C(=O)Nc2ccc(F)cc2)[C@@H](C)CN([C@@H](C)CO)C3=O)cc1,1.83% (inactive)
7,COc1ccc(NC(=O)N(C)C[C@@H]2OCCCC[C@@H](C)Oc3ccc(NC(=O)NC4CCCCC4)cc3C(=O)N([C@H](C)CO)C[C@@H]2C)cc1,0.764% (inactive)
8,CCOc1ccc(NC(=O)CSc2nccc(C)n2)cc1,1.48% (inactive)
9,Cc1ccc(C)c(NC(=O)CSc2nc(C)nc3sc(C)c(C)c23)c1,0.586% (inactive)
10,CC(C)(C)c1ccc(S(=O)(=O)NCC(=O)Nc2ccc(F)cc2)cc1,-2.51% (inactive)
11,COC(=O)c1c(NC(=O)COc2ccc(C(C)C)c(C)c2)sc2c1CCC2,0.596% (inactive)
12,O=S(=O)(c1ccccc1)c1nc(-c2ccccc2F)oc1NCc1cccnc1,-0.501% (inactive)
13,COc1ccccc1N(CC(=O)Nc1ccc(C(F)(F)F)cc1)S(C)(=O)=O,0.0709% (inactive)
14,C[C@@H]1CN([C@H](C)CO)C(=O)c2cccc(NC(=O)c3ccncc3)c2O[C@@H]1CN(C)C,0.1% (inactive)
15,Cc1ccc(S(=O)(=O)Nc2ccc3c(c2)CC(=O)N([C@H](C)CO)C[C@@H](C)[C@H](CN(C)S(=O)(=O)c2c(C)noc2C)O3)cc1,0.836% (inactive)
16,O=C(NCc1ccccn1)C(=O)Nc1cccc(Cl)c1Cl,2.26% (inactive)
17,COC1OC(O)C(O)C12CC[C@@]1(O2)[C@H](C)C[C@H]2OC(=O)[C@@]3(C)CCC[C@]1(C)C23 (stereo partly drawn),0.449% (inactive)
18,Cc1ccc(S(=O)(=O)CCC(=O)Nc2ccc(Cl)cc2)cc1,0.811% (inactive)
19,Cc1ccc(C(=O)O)cc1S(=O)(=O)NCC1CCCO1 (stereo not drawn),-0.751% (inactive)
20,COc1ccc(NC(=O)Nc2ccc3c(c2)CC(=O)N([C@@H](C)CO)C[C@H](C)[C@H](CN(C)C(=O)Nc2ccc4c(c2)OCO4)O3)cc1,0.0102% (inactive)
21,COc1ccc2nc3c(nc2c1)C(=O)c1ccccc1C3=O,0.69% (inactive)
22,C[C@H](CO)N1C[C@H](C)[C@@H](CN(C)Cc2ccccc2)Oc2c(NC(=O)CCCCCC(=O)Nc3ccccc3N)cccc2C1=O,-2.46% (inactive)
23,Cc1ccc(S(=O)(=O)N(C)C[C@H]2Oc3ccc(NC(=O)Cc4cn(C)c5ccccc45)cc3CC(=O)N([C@@H](C)CO)C[C@H]2C)cc1,-0.47% (inactive)

row,SMILES,activation
1,C/C=C(/C)C(=O)O[C@H]1CC(C)(C)C[C@H]2C3=CCC4[C@@]5(C)CC[C@H](O[C@@H]6O[C@H](C(=O)O)[C@@H](O[C@@H]7O[C@H](CO)[C@H](O)[C@H](O)[C@H]7O[C@@H]7O[C@H](CO)[C@@H](O)[C@H](O)[C@H]7O)[C@H](O)[C@H]6O[C@@H]6O[C@@H](C)[C@H](O)[C@@H](O)[C@H]6O)C(C)(C)C5CC[C@@]4(C)[C@]3(C)[C@@H](OC(C)=O)[C@@H](O)[C@@]12COC(C)=O (stereo partly drawn),-14.9% (inactive)
2,C[C@@H]1CCCCO[C@H](CN(C)Cc2ccncc2)[C@@H](C)CN([C@H](C)CO)C(=O)c2cc(NC(=O)CCCN(C)C)ccc2O1,0.961% (inactive)
3,Cc1cc(C)c(C(=O)CSc2nc(C)cc(=O)[nH]2)c(C)c1,1.17% (inactive)
4,CS(=O)(=O)N(CC(=O)N1CCOCC1)c1ccc2c3c(cccc13)CC2,0.857% (inactive)
5,COc1cc(C2OC(c3cc(OC)c(OC)c(OC)c3)C(C)C2C)cc(OC)c1OC (stereo not drawn),0.69% (inactive)
6,Cc1noc(C)c1NC(=O)N(C)C[C@H]1Oc2ccc(NS(=O)(=O)c3ccc(F)cc3)cc2C(=O)N([C@@H](C)CO)C[C@H]1C,2.2% (inactive)
7,COc1ccc(NC(=O)N(C)C[C@H]2Oc3c(NC(=O)Nc4cccc5ccccc45)cccc3C(=O)N([C@@H](C)CO)C[C@H]2C)cc1,0.624% (inactive)
8,CC(=O)Oc1ccc2occ(C(=O)c3cc4ccccc4o3)c2c1,-0.284% (inactive)
9,CS(=O)(=O)N(CC(=O)Nc1cc(C(F)(F)F)ccc1Cl)c1ccc(Br)cc1,-0.295% (inactive)
10,C[C@H]1CN([C@@H](C)CO)C(=O)c2cccc(NC(=O)C3CCOCC3)c2O[C@@H]1CN(C)C,0.0381% (inactive)
11,C[C@@H]1CN([C@@H](C)CO)C(=O)Cc2cc(NC(=O)CCCCCC(=O)Nc3ccccc3N)ccc2O[C@@H]1CN(C)C(=O)NC1CCCCC1,0.434% (inactive)
12,C[C@@H]1CN([C@H](C)CO)C(=O)c2cc(NC(=O)Nc3ccc4c(c3)OCO4)ccc2O[C@H]1CN(C)C(=O)Nc1ccccc1,0.77% (inactive)
13,Cn1nc(C(=O)O)c2ccccc2c1=O,-0.137% (inactive)
14,COc1ccc(S(=O)(=O)N(C)CC(=O)Nc2cccc(C(F)(F)F)c2)cc1OC,-1.43% (inactive)
15,CCCCCC(O)c1cccc(OCc2ccc3ccccc3n2)c1 (stereo not drawn),5.54% (inactive)
16,C[C@H]1CN([C@@H](C)CO)C(=O)c2cccc(NC(=O)c3ccncc3)c2O[C@H]1CN(C)C,2.81% (inactive)
17,O=C(O)C1CC=CCC1C(=O)Nc1ccc(C(=O)N2CCCCC2)c(Cl)c1 (stereo not drawn),2.23% (inactive)
18,Cc1ccc(S(=O)(=O)N(C)C[C@@H]2Oc3c(NC(=O)C4CCCCC4)cccc3C(=O)N([C@H](C)CO)C[C@H]2C)cc1,1.48% (inactive)
19,Cc1ccc(S(=O)(=O)Nc2ccc3c(c2)C(=O)N([C@H](C)CO)C[C@H](C)[C@@H](CN(C)S(=O)(=O)c2cccs2)O3)cc1,-1.04% (inactive)
20,CC(C)CSc1nnc(CSCc2nc(-c3ccc(Cl)cc3)cs2)n1C,1.7% (inactive)
21,CS(=O)(=O)N(CC(=O)Nc1ccc(F)c(Cl)c1)C1CCCCC1,0.469% (inactive)
22,CC(C)NC(=O)N(C)C[C@@H]1Oc2ccc(NS(=O)(=O)c3ccccc3)cc2C(=O)N([C@@H](C)CO)C[C@H]1C,1.49% (inactive)
23,C[C@H]1CN([C@@H](C)CO)C(=O)Cc2cc(NC(=O)CCCCCC(=O)Nc3ccccc3N)ccc2O[C@H]1CN(C)C(=O)Nc1ccc(F)cc1,0.894% (inactive)

row,SMILES,activation
1,Cc1noc(C)c1S(=O)(=O)N(C)C[C@@H]1Oc2c(NS(=O)(=O)c3cn(C)cn3)cccc2C(=O)N([C@H](C)CO)C[C@@H]1C,1.65% (inactive)
2,O=c1c2ccccc2nc(SCc2ccc(F)cc2)n1-c1ccccc1,-10.1% (inactive)
3,COC(=O)c1ccc(C(=O)OC)c(NC(=O)COc2ccc(C)cc2)c1,-5.39% (inactive)
4,O=C(Nc1ccc(C23CC4CC(CC(C4)C2)C3)cc1)c1cccs1,0.396% (inactive)
5,C/C=C1\C2C=C(C)CC1(N)c1ccc(=O)[nH]c1C2 (stereo not drawn),0.91% (inactive)
6,COc1cccc2cc(C(=O)Nc3sc4c(c3C(N)=O)CCCCC4)c(=O)oc12,3.77% (inactive)
7,COc1ccc(S(=O)(=O)Nc2ccc3c(c2)C(=O)N([C@H](C)CO)C[C@@H](C)[C@H](CN(C)S(=O)(=O)c2ccc(C)cc2)O3)cc1,0.261% (inactive)
8,COc1ccc(Oc2ccc(NC(=O)CCC(=O)O)cc2)cc1,0.302% (inactive)
9,C[C@@H]1CN([C@H](C)CO)C(=O)Cc2cc(NC(=O)Cc3ccccc3)ccc2O[C@@H]1CN(C)Cc1ccccc1,1.25% (inactive)
10,O=C(CN1CCOCC1)Nc1sc2c(c1C(=O)Nc1ccc(Br)cc1)CCC2,-2.1% (inactive)
11,C[C@@H]1CN([C@@H](C)CO)C(=O)c2cc(NS(=O)(=O)c3ccc(Cl)cc3)ccc2O[C@H]1CN(C)S(=O)(=O)c1cn(C)cn1,-1.79% (inactive)
12,COc1cc(C=Nc2ccc(Cl)cc2)ccc1OC(=O)/C=C/c1cccs1,-0.177% (inactive)
13,CCO/C([O-])=N\c1c[n+](N2CCOCC2)no1,0.71% (inactive)
14,C[C@@H]1CN([C@H](C)CO)C(=O)c2cc(NC(=O)Cc3ccccc3)ccc2O[C@@H]1CN(C)CC1CCCCC1,-0.76% (inactive)
15,C[C@@H]1CCCCO[C@@H](CN(C)C(=O)NC2CCCCC2)[C@@H](C)CN([C@H](C)CO)C(=O)c2cc(NC(=O)CCCCCC(=O)Nc3ccccc3N)ccc2O1,0.709% (inactive)
16,Cc1ccc(-n2c(C)nc3sc4c(c3c2=O)CCC4)cc1,-4.12% (inactive)
17,CC(=O)c1cccc(NC(=O)CN(c2ccc(F)c(Cl)c2)S(C)(=O)=O)c1,2.89% (inactive)
18,C[C@@H]1CN([C@H](C)CO)C(=O)Cc2cc(NC(=O)C3CCCCC3)ccc2O[C@@H]1CN(C)Cc1ccc(C(F)(F)F)cc1,-3.12% (inactive)
19,CC1=Nn2c(Cn3nnc4ccccc43)nnc2SC1,0.665% (inactive)
20,CC(=O)c1cccc(NC(=O)CN(C2CCCCC2)S(=O)(=O)c2ccccc2)c1,-2.41% (inactive)
21,CC(C)NC(=O)Nc1ccc2c(c1)C(=O)N([C@@H](C)CO)C[C@H](C)[C@@H](CN(C)C)O2,0.0718% (inactive)
22,CCCOC(=O)C1=C(C)N(CC)C(=O)NC1c1ccccc1Cl (stereo not drawn),-0.396% (inactive)

# From PubChem BioAssay AID2316 (Broad Institute, 2010)
